A selection: hits, their analogues and other compounds. The true share with any hit is near 5.7%.
KB-V1 cytotox: KB-V1 MDR subline cytotoxicity; KB-V1 MDR cells viability, CellTiter-Glo, 72 h; Potency, µM (top dose mostly 46.1 µM), most hits filed as cytotoxic; 400,000 compounds, 3.4% hits; also: nearly all actives have a fitted effect of over 60% in size
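KB-V1 MDR subline cells in DMEM (phenol-red free, 10% FBS) exposed to compounds in qHTS concentration series for 72 h at 37 degrees C. Viability read by CellTiter-Glo luminescence; concentration-effect curves fitted after normalization and correction.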
HT1080 IDH1KD tx: HT-1080 IDH1 knockdown cell toxicity (counter line) | HT-1080 IDH1 knockdown viability, ATP luminescence, 48 h | Potency, µM (titrated, usually from 46.1 µM), inactives show at the highest dose activity, negative = toxicity, actives largely listed as cytotoxic | 360,000 compounds, 2% hits | AID 686971;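 also: 0% = DMSO wells and -100% = cell-free medium wells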
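Using the IDH1-knockdown HT-1080 line run in the same batch and compound series as the NT line, viability after 48 h at 37 °C was determined by CellTiter-Glo luminescence and expressed as % activity.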
HT1080-NT tox: kills 2HG-producing HT-1080-NT fibrosarcoma cells; HT-1080-NT fibrosarcoma viability, CellTiter-Glo ATP luminescence, 48 h; Potency, µM (titrated, usually from 46.1 µM), for inactives: at the highest dose activity, negative = less viability, hits mostly cytotoxic; AID 686970; 360,000 compounds, 1.6% hits;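 also: NT is the 2HG producing partner of a matched IDH1 knockdown line; 0% = DMSO-treated cells and -100% = media-only wells without cells; nearly all actives have a fitted effect of over 55% in size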
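Luminescent CellTiter-Glo readout after 48 hours of compound exposure at 37 degrees C defined viability of HT-1080-NT cells. Activity was normalized to DMSO wells and cell-free media wells; concentration-response curves were fitted and assigned curve classes.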
KB-3-1 tox: kills parental KB-3-1 adenocarcinoma cells; Potency, µM (series often up to 46.1 µM), usual class: cytotoxic; 400,000 compounds, 1.4% hits; KB-3-1 viability, CellTiter-Glo ATP luminescence, 72 h; also: nearly all actives have a fitted effect of over 60% in size
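KB-3-1 cells, DMEM (no phenol red) + 10% FBS; compound by pin transfer, 72 h, 37 °C. Readout: CellTiter-Glo luminescence after 10 min. Data normalized, curve-fitted.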
Starred values were filed as active, the others as inactive; ! = a repeat was not active; [ ] = remark or other dose. Calls follow the shape of the dose curve; as a rule, active = well fitted curve in the direction sought with a large enough effect; inconclusive = small, poorly fitted or top-dose-only effect, or another doubt; inactive = no such curve, though single readings can be large; an effect the other way counts as inactive or inconclusive. Unless noted, % is scaled to controls: 0 for no effect and ±100 for the full control effect; potency is read from the fitted curve at half-maximal effect.

Screening C=C1C=C(C(F)F)n2ncc(C(=O)NCc3ccccc3F)c2N1 returned KB-V1 cytotox inactive and KB-3-1 tox inconclusive.
`CC(C)(C)NC(=S)N1Cc2ccccc2-n2nncc2C1` gave KB-V1 cytotox inactive, HT1080 IDH1KD tx -2%, HT1080-NT tox -3% and KB-3-1 tox inactive.
Screening CC1=C(C(=O)Nc2ccccc2)C(c2ccc(C)cc2)N=C(Nc2nc3ccccc3o2)N1 (stereo not given) returned KB-V1 cytotox inactive, HT1080 IDH1KD tx 11µM*, HT1080-NT tox inconclusive and KB-3-1 tox inactive.
`Cn1ncnc2c(=O)n(C)c(=O)nc1-2` gave KB-V1 cytotox 0.73µM*, HT1080 IDH1KD tx 1µM*, HT1080-NT tox 0.52µM* and KB-3-1 tox 0.65µM*.
Screening CC(C)(C)c1cc(C=C(C#N)C#N)cc(C(C)(C)C)c1O returned KB-V1 cytotox 1µM*, HT1080 IDH1KD tx 2.1µM*, HT1080-NT tox 1.2µM* and KB-3-1 tox 1.3µM*.
Screening Cc1ccc(-n2c(-c3cccs3)nc3ccccc3c2=O)cc1 returned KB-V1 cytotox 23µM*, HT1080 IDH1KD tx 9%, HT1080-NT tox 12% and KB-3-1 tox inactive.
CN1CCC(O)(c2ccc(Cl)cc2)C(C(=O)c2ccc(Cl)cc2)C1 (stereo not given) was read as KB-V1 cytotox inactive, HT1080 IDH1KD tx 5%, HT1080-NT tox -1% and KB-3-1 tox inactive.
For O=c1c2ccccc2nc(/C=C/c2ccc(O)cc2)n1-c1ccccc1O the results were KB-V1 cytotox inactive, HT1080 IDH1KD tx -18%, HT1080-NT tox -10% and KB-3-1 tox 21µM*.
For COc1ccc(OC(=O)N(C)C[C@@H]2OCc3ccccc3-c3c(n(C)c4ccccc34)C(=O)N([C@H](C)CO)C[C@@H]2C)cc1 the results were KB-V1 cytotox inactive, HT1080 IDH1KD tx -8%, HT1080-NT tox -6% and KB-3-1 tox inconclusive.
`N#Cc1cc2c(nc1SCC(=O)Nc1ccc(OC(F)(F)F)cc1)C1CCN2CC1` gave KB-V1 cytotox inactive and KB-3-1 tox inconclusive.
`CC1CC(C)OP(=O)(OCCC#N)O1` (stereo not given) gave HT1080 IDH1KD tx -1% and HT1080-NT tox 0%.
O=P1(c2ccccc2)CC=CC1 was read as KB-V1 cytotox inactive, HT1080 IDH1KD tx 14%, HT1080-NT tox inconclusive and KB-3-1 tox inactive.
`Cc1nc2cc(-c3ccc(Cl)cc3)nn2c(C)c1CCC(=O)N1CCC2(CC1)OCCO2` gave KB-V1 cytotox 18µM*, HT1080 IDH1KD tx 11%, HT1080-NT tox -4% and KB-3-1 tox inactive.
CCOC(=O)c1cccc(-[n+]2c(-c3ccccc3)cc(-c3ccccc3)cc2-c2ccccc2)c1 was read as KB-V1 cytotox inactive, HT1080 IDH1KD tx 18µM*, HT1080-NT tox inconclusive and KB-3-1 tox inconclusive.
For CC12CC[C@H]3[C@@H](CCC4(O)C[C@H](O)CCC34/C=N/NC(=O)c3ccccc3Cl)C1(O)CCC2C1=CC(=O)OC1 (stereo not given in full) the results were KB-V1 cytotox inactive, HT1080 IDH1KD tx -2%, HT1080-NT tox 4% and KB-3-1 tox inactive.
Screening CC12CCC(=O)C=C1CCC1C2C(O)CC2(C)C(O)CCC12 (stereo not given) returned KB-V1 cytotox inconclusive, HT1080 IDH1KD tx 0%, HT1080-NT tox -9% and KB-3-1 tox inconclusive.
Screening C=CC1CN2CCC1CC2c1[nH]c2ccccc2c1CCO (stereo not given) returned KB-V1 cytotox inconclusive, HT1080 IDH1KD tx 14%, HT1080-NT tox -2% and KB-3-1 tox inactive.
Screening COc1cccc(CN2CC=C(c3ccc(F)cc3)CC2)c1 returned KB-V1 cytotox inactive, HT1080 IDH1KD tx -20%, HT1080-NT tox -10% and KB-3-1 tox inactive.
Screening CCC(C)NC(=O)c1c(N)n(CCCOC)c2nc3ccccc3nc12 (stereo not given) returned KB-V1 cytotox 8.2µM*, HT1080 IDH1KD tx -4%, HT1080-NT tox -4% and KB-3-1 tox inactive.
`C[C@H]1O[C@@H](OC2CC[C@]3(C=O)[C@H]4CC[C@]5(C)[C@@H](C6=CC(=O)OC6)CC[C@]5(O)[C@@H]4CC[C@]3(O)C2)CC2OC(C)(C)OC21` (stereo not given in full) gave KB-V1 cytotox inconclusive, HT1080 IDH1KD tx 0.1µM*, HT1080-NT tox 0.18µM* and KB-3-1 tox inconclusive.

High-throughput results from PubChem.
